An excerpt weighted towards active compounds, which were near 4.7% of everything screened.
Pyk2 oligo antag – blocks oligomerization of human Pyk2 in cells; Q293 cells, Pyk2 FERM NanoBiT luminescence; stronger effect = lower value; AID 1347419; Q14289; z-score (the deposit names both 25 µM and 10 µM); 99,000 compounds, 0.83% hits;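 active means Z-score of -3 or lower, scaled per plate to the spread of control and sample wells; inactive means z-score above -3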;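 further: negative z-score means lost luminescence so less FERM oligomerization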
DAT uptake mod – changed human dopamine transporter uptake under cocaine IC80; LLC-PK1 hDAT cells, [14C]-dopamine uptake with cocaine IC80; actives deviate in either direction; B-score at 10 µM; 110,000 compounds, 1.3% hits;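 active means Z score or B-score, a plate-position-corrected score, falls beyond the plate's 99.7% confidence bounds, in either direction; inactive means both scores lie inside the 99.7% bounds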;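 further: scored against the spread of the other compound wells on the same plate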
Target sequence (Q01959 whole entry, looked up): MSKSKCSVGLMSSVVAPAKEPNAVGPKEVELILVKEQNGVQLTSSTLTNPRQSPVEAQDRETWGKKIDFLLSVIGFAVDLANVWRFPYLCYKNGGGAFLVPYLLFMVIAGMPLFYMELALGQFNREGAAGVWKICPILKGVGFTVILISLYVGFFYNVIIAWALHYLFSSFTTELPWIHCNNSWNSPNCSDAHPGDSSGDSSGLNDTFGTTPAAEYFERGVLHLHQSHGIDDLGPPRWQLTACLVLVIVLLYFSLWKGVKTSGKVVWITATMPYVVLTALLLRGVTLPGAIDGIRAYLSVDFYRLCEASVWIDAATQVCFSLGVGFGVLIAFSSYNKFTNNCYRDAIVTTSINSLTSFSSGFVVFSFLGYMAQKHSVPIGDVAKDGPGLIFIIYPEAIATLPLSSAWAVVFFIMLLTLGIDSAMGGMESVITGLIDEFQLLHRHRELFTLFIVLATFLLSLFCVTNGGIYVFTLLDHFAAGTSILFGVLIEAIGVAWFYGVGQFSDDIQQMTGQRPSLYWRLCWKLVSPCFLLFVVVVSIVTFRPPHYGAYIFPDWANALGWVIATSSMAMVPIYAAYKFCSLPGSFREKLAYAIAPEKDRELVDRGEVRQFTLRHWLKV
Plk1 PBD FP – inhibitors of human Plk1 polo box domain binding; P53350; inhibition, %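 (tested at about 20 µM)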; Plk1 PBD phosphopeptide binding, fluorescence polarization; 97,000 compounds, 0.13% hits; AID 693; in the data active means inhibition above about 34%, passing the limit was not always enough
sdo1 growth – restores growth of sdo1-depleted yeast; S. cerevisiae sdo1-depleted JHY4D growth rescue, OD600 30 h; stronger effect = higher value; pdr5 snq2 efflux-pump mutant strain; z-score at 10 µM; 140,000 compounds, 0.21% hits; AID 817;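 active means z-score above 3 at both the 24 hr and the 30 hr optical density reads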;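 further: z-score against mean and SD of all compound wells on the same plate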
PLK1 inh – blocks human PLK1 kinase activity. P53350. inhibition, % at 10 µM. 97,000 compounds, 0.53% hits. AID 619. recombinant PLK1 kinase, TR-FRET peptide phosphorylation;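 active means inhibition of 50% or more in the single-concentration screen; inactive means inhibition below 50%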;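 further: 0% = DMSO max control and 100% = H-89 dihydrochloride min control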
Cav32 inh – human Cav3.2 channel inhibition, primary screen. O95180. 100,000 compounds, 4% hits. B-score at 10 µM. AID 449739. Cav3.2-expressing cells, Fluo-4 calcium fluorescence FDSS; stronger effect = lower value;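 active means single-dose well whose peak fluorescence ratio is a statistical outlier from its plate by either plate-standardised score or position-corrected B-score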
* = called active by the depositor; . = no result shown.

SMILES | Pyk2 oligo antag | DAT uptake mod | Plk1 PBD FP | sdo1 growth | PLK1 inh | Cav32 inh
CCN(CC)c1ccc2c(Cl)cc(=O)oc2c1 | . | 0.2 | -1 | -1.4 | -5 | -0.44
COc1ccc(-c2csc3[nH]c(=S)n(-c4ccccc4)c(=O)c23)cc1OC | . | . | . | 0.61 | . | .
CCOC(=O)c1c(N)sc(C(O)(C(F)(F)F)C(F)(F)F)c1-c1ccc(F)cc1 | -0.96 | -0.6 | 9 | -1.3 | -11 | -4.9*
CCCn1nnnc1NC(=O)COc1ccc(CC)cc1 | . | . | . | 1.4 | . | .
CSc1cccc(NC(=O)C2CCN(S(=O)(=O)c3ccc(F)cc3)CC2)c1 | -0.92 | -0.92 | 0 | -1.4 | -1 | -2.6
O=C(NCc1ccccn1)c1cccc(NS(=O)(=O)c2cccc(F)c2)c1 | . | . | . | 1.3 | . | .
O=C(NCCc1c[nH]c2ccccc12)c1cc2sccc2n1Cc1ccccc1 | 1.4 | 0.76 | 7 | -1.9 | -10 | -5*
CCc1cccc(NC(=O)c2ccc(Br)o2)c1 | -0.59 | 4.9* | 0 | -0.09 | -4 | -2.5
O=C(NCC1CCCO1)C12CN(Cc3ccccc3)CC1C(c1cccc([N+](=O)[O-])c1)=NO2 (stereo not given) | . | -0.023 | -7 | -0.6 | -5 | 0.42
c1ccc(-c2nnc(SCc3nc4ccccc4[nH]3)n2Cc2ccco2)nc1 | 0.66 | 2.6 | -18 | -0.94 | 0 | 0.013
CCc1cc2c(NCC3CCCO3)ncnc2s1 (stereo not given) | 1.1 | 0.74 | 10 | 0.35 | -6 | 0.4
CCNC(=S)N(Cc1ccc2c(c1)OCO2)C1CC(=O)N(c2ccc(F)cc2)C1=O (stereo not given) | -0.13 | -1.4 | -5 | -0.86 | -9 | -7.1*
CCOc1ccccc1-n1c(SCC(=O)Nc2nccs2)nnc1-c1ccoc1C | -1.9 | 2.3 | -6 | -1.3 | 4 | -7.2*
c1ccc(-c2nc(N3CCCCCC3)c3ccccc3n2)nc1 | -0.42 | 2.1* | 13 | -2.8 | -2 | .
CC(C)Oc1ccc(CNC(=O)CC(c2ccccc2)c2cc(Cl)ccc2O)cc1 (stereo not given) | -2.6 | -0.052 | -4 | -1.6 | 8 | -3.5*
CC(C)OC(=O)c1ccc(NC(=O)Cn2c(-c3nonc3N)nc3ccccc32)cc1 | -4.2* | -0.19 | -9 | -1.5 | -6 | -0.82
O=C(Nc1ccccc1N1CCOCC1)C1Cc2ccccc2CN1C(=O)c1ccco1 (stereo not given) | -0.83 | 0.021 | 10 | 0.1 | -31 | -0.22
CCn1c(=O)c(C(=O)CN2c3ccccc3CC2C)c(N)n(Cc2ccccc2)c1=O (stereo not given) | . | . | . | -0.11 | . | .
COc1ccc(C2C(C(=O)N3CCCCC3)c3ccccc3C(=O)N2C)cc1 (stereo not given) | 0.38 | -0.074 | -35 | 0.18 | -7 | -0.33
COc1ccc2oc(=N)c(-c3nnc4n3CCCCC4)cc2c1 | 1.3 | 1.4 | -8 | 1.6 | -12 | 0.22
Cc1ccc(C(=O)NNC(=O)C2CCCN(c3ncccn3)C2)cc1 (stereo not given) | -0.32 | 6.6* | -28 | 0.49 | -3 | 0.83
CCOc1cc2c3c(c1)C1(C(=O)N3C(C)(C)C=C2C)C(C#N)=C(N)Oc2cc(O)ccc21 (stereo not given) | -0.68 | -0.26 | 7 | 0.01 | -12 | -5.6*
COc1ccc(-c2oc(NC(=O)CSc3ncn[nH]3)c(C#N)c2-c2ccc(OC)cc2)cc1 | -4* | 0.012 | -40 | 0.77 | -7 | -0.15
COC(=O)C1=CN(C(C)C)C=C(C(=O)OC)C1c1cc(Br)c(OC)c(OC)c1 | -3.6* | 1.4 | -19 | -1.9 | -8 | -0.44
CCOC(=O)Cc1csc(N/N=C/c2ccc(C(F)(F)F)cc2)n1 | . | . | 29 | 0.36 | -3 | .
SMILES | Pyk2 oligo antag | DAT uptake mod | Plk1 PBD FP | sdo1 growth | PLK1 inh | Cav32 inh
Cc1occc1-c1nnc(SCC(=O)NCCc2ccccc2)n1C(C)c1ccccc1 (stereo not given) | -0.85 | 2.7* | . | -0.61 | . | -3.5
CC(=O)C1=C(C)Nc2ncnn2C1c1ccccc1OCc1ccccc1 (stereo not given) | -3.1* | 0.0038 | -6 | -0.22 | 2 | 0.83
Clc1cccc(-c2nnc(SCc3nc4ccccc4[nH]3)n2Cc2ccco2)c1 | 0.64 | 1.5 | 18 | -0.14 | -14 | -5.4*
CC1(C)CC(=O)C2=C(C1)OC(N)=C(C#N)C2c1cc2c(cc1[N+](=O)[O-])OCO2 (stereo not given) | . | . | . | -0.18 | . | .
Cc1cc(Nc2ccccc2)n(-c2ccc(Br)cc2)n1 | -0.28 | -0.19 | -8 | 0.34 | 2 | -7.2*
CCOC(=O)c1c(-c2cccs2)csc1NC(C)=O | 0.41 | 0.21 | 10 | -1 | -8 | -2.3
CCOC(=O)c1c(-c2ccccc2Cl)csc1NC(=O)c1cc(S(=O)(=O)N2CCOCC2)ccc1C | . | . | . | -0.63 | . | .
COC(=O)CNC(c1ccccc1)c1cc(C)ccc1NC(=O)CNC(=O)OCc1ccccc1 (stereo not given) | -1.1 | 0.33 | 17 | -0.53 | -3 | -7.2*
COc1ccc(C(=O)Nc2ccccc2-c2ccccc2)cc1Cl | . | . | . | -0.32 | . | .
O=C(c1ccc(Br)o1)N1CCN(c2ccc3nnc(-c4ccccc4)n3n2)CC1 | . | 0.56 | -19 | -0.38 | -4 | 3.6*
CCCCS(=O)(=O)Nc1ccc(C)cn1 | . | . | . | 0.95 | . | .
Cc1ccc(Cl)cc1NC(=O)COC(=O)c1ccc(N2CCCC2)c([N+](=O)[O-])c1 | . | . | . | -0.78 | . | .
CCCCn1c(SCc2nc3ccccc3s2)nc2ccccc2c1=O | . | . | . | -0.95 | . | .
Cc1c(NC(=O)Cc2ccccc2)cccc1C(=O)NN1C(=O)c2ccccc2C1=O | . | . | . | 0.39 | . | .
Cc1ccc(NC(=O)CSc2nsc(SCC(=O)Nc3ccc(C)cc3C)c2C#N)c(C)c1 | . | . | . | -0.97 | . | .
Cc1ccc(NC(=O)c2cc(Cl)nc3ccccc23)cc1 | -0.42 | -2.5* | -14 | -1.3 | -3 | 0.64
CC(C)CN(C(=O)CSc1nn(-c2ccc(Cl)cc2)c(=S)s1)C1CCS(=O)(=O)C1 (stereo not given) | . | . | . | -0.18 | . | .
O=C(NCC(c1cccnc1)N1CCN(c2ccc(F)cc2)CC1)c1ccc(F)cc1 (stereo not given) | 0.89 | 3.2* | 12 | -1.9 | 17 | -0.46
N=c1c2c(-c3ccccc3)c(-c3ccccc3)n(Cc3ccco3)c2ncn1CCN1CCOCC1 | -0.64 | 2.9 | -5 | -1.4 | -14 | -11*
COc1ccc(OC)c(CCNC(=O)CS(=O)(=O)Cc2nc(-c3ccc(C)cc3)oc2C)c1 | 0.41 | -1.5 | -16 | -1.4 | -1 | -5.9*
O=C(O)COc1ccc2occ(C(=O)c3ccccc3)c2c1 | 0.51 | -0.061 | 29 | 0.12 | -6 | 0.76
COc1ccc(S(=O)(=O)NCCSCc2ccccc2C)cc1Br | -1.6 | -0.7 | 6 | -1.3 | 4 | -4.9*
O=C(N/N=C/c1ccc(OCC(=O)N2CCCCC2)cc1)c1ccccc1O | . | . | . | 1.1 | . | .
O=C(CCNc1n[nH]c(=O)[nH]c1=O)N1CCOCC1 | 0.01 | -3.4* | 5 | 1.2 | -6 | -0.16
CCN(CC)CCNC(=O)CCCCn1c(=S)[nH]c2c([nH]c3ccc(OC)cc32)c1=O | . | 2.6* | -14 | -0.26 | -10 | 0.18
COc1cccc(C(=O)Nc2nnc(-c3ccc(Cl)cc3)o2)c1 | . | -0.034 | . | . | . | -5.4*
